Source: PubChem BioAssay (NCATS)
Results filed as inconclusive are left out. A call without a number means that no potency is given here. Calls of active or inactive are those of the source. Unless noted, calls follow the shape of the full dose curve.

How the values were obtained:
[1] = qHTS for Inhibitors of the Functional Ribonucleoprotein Complex (vRNP) of Lassa (LASV) Arenavirus: LASV Primary Screen - GLuc reporter signal (AID 1347082; calls by dose curve; tested in HEK293 reporter line; also: nearly all actives have a fitted effect of over 60% in size)
[2] = qHTS for Inhibitors of the Functional Ribonucleoprotein Complex (vRNP) of Lassa (LASV) Arenavirus: Viability assay - alamar blue signal for LASV Primary Screen (AID 1347083; calls by dose curve; tested in HEK293 reporter line; also: nearly all actives have a fitted effect of over 80% in size)
[3] = qHTS for Inhibitors of the Functional Ribonucleoprotein Complex (vRNP) of Lymphocytic Choriomeningitis Arenaviruses (LCMV): Viability assay - alamar blue signal for LCMV Primary Screen (AID 1347085; calls by dose curve; tested in HEK293 reporter line; also: nearly all actives have a fitted effect of over 80% in size)
[4] = molecular target: Nucleoprotein (Lymphocytic choriomeningitis virus (strain Armstrong)) (UniProt P09992); test: qHTS for Inhibitors of the Functional Ribonucleoprotein Complex (vRNP) of Lymphocytic Choriomeningitis Arenaviruses (LCMV): LCMV Primary Screen - GLuc reporter signal (AID 1347086); also: nearly all actives have a fitted effect of over 70% in size
Nucleoprotein (Lymphocytic choriomeningitis virus (strain Armstrong)), sequence (P09992 whole entry, looked up): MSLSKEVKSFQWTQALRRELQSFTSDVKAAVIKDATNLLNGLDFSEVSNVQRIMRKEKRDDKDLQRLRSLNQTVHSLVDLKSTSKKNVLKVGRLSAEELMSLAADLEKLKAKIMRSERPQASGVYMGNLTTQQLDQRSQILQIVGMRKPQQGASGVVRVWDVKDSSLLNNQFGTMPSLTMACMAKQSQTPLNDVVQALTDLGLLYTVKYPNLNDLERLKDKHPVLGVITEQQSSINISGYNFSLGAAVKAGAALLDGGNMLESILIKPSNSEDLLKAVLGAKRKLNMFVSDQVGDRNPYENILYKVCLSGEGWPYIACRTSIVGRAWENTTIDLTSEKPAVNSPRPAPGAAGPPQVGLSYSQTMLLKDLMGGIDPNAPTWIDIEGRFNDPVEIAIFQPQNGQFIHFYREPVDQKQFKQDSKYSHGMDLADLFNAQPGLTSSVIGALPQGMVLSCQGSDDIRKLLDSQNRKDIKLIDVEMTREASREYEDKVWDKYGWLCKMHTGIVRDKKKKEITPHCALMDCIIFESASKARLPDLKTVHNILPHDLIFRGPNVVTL
Potency is read from the fitted curve at half-maximal effect.

Compound | Potency [1] | Potency [2] | Potency [3] | Potency [4]
CC(C)(Sc1ccc(CCN(CCCCC2CCCCC2)C(=O)NC2CCCCC2)cc1)C(=O)O | inactive | inactive | inactive | inactive
CCCCCN(CCC12CC3CC(CC(C3)C1)C2)C(=O)NCCCc1ccncc1 | inactive | inactive | inactive | inactive
Cn1c(=O)n(-c2ccc(C(C)(C)C#N)cc2)c2c3cc(-c4cnc5ccccc5c4)ccc3ncc21 | 38.5 nM (active) | 34.3 nM (active) | 61.1 nM (active) | 68.5 nM (active)
NCCO | inactive | inactive | inactive | inactive
CN1CC[C@@H](c2c(O)cc(O)c3c(=O)cc(-c4ccccc4Cl)oc23)[C@@H](O)C1 | 544 nM (active) | 137 nM (active) | 217 nM (active) | 344 nM (active)
CC(C)=CCCC(C)=CCCC(C)=CCSc1ccccc1C(=O)O | 5440 nM (active) | 2430 nM (active) | 9680 nM (active) | 4320 nM (active)
COc1c(C)cnc(Cn2cnc3c(Cl)nc(N)nc32)c1C | 1370 nM (active) | 611 nM (active) | 685 nM (active) | 344 nM (active)
Cc1c(C)c2c(c(C)c1OC(=O)c1cccnc1)CC[C@@](C)(CCC[C@H](C)CCC[C@H](C)CCCC(C)C)O2 | inactive | inactive | inactive | inactive
COc1cc2nc(-c3ccc(N4CCN(C)CC4)cc3)nc(NCCN3CCOCC3)c2cc1OC | 685 nM (active) | 769 nM (active) | 968 nM (active) | 432 nM (active)
O=C(O)CNC(=O)CNC(=O)CNC(=O)CSC(=O)c1ccccc1 | inactive | inactive | inactive | inactive
COc1cccc2c1CCCC2CCCN1CCN(C2CCCCC2)CC1 (stereo not given) | inactive | inactive | inactive | inactive
CC(C)(C)c1nnc(NS(=O)(=O)c2ccccc2)s1 | inactive | inactive | inactive | inactive
CCOC(=O)c1cccnc1 | inactive | inactive | inactive | inactive
N#C/C(=C1\SCC(c2ccccc2Cl)S1)n1ccnc1 (stereo not given) | inactive | inactive | inactive | inactive
COCCn1c2c([n+](Cc3cnccn3)c1C)C(=O)c1ccccc1C2=O | 109 nM (active) | 109 nM (active) | 96.8 nM (active) | 68.5 nM (active)
[O-][n+]1cccc(/C(Cl)=N/OC[C@@H](O)CN2CCCCC2)c1 | inactive | inactive | inactive | inactive
Nc1ccccc1N | inactive | inactive | inactive | inactive
O=C(O)c1ccccn1 | inactive | inactive | inactive | inactive
Nc1nnnn1-c1ccccc1 | inactive | inactive | inactive | inactive
Cc1ccccc1C(C(=O)NC1CCCC1)N(C(=O)Cn1cnc2ccccc21)c1cccc(F)c1 (stereo not given) | inactive | inactive | inactive | inactive

Compound | Potency [1] | Potency [2] | Potency [3] | Potency [4]
N[C@H]1C(O)O[C@H](CO)[C@@H](O)[C@@H]1O (stereo not given in full) | inactive | inactive | inactive | inactive
CN(C)c1ccc(N=NS(=O)(=O)O)cc1 | inactive | inactive | inactive | inactive
Cn1cncc1[C@@](N)(c1ccc(Cl)cc1)c1ccc2c(c1)c(-c1cccc(Cl)c1)cc(=O)n2C | inactive | 4320 nM (active) | 2430 nM (active) | 1370 nM (active)
O=c1cc(CN2CCOCC2)occ1OCCCCCSc1ccnc2cc(C(F)(F)F)ccc12 | 21700 nM (active) | 1930 nM (active) | 273 nM (active) | 1220 nM (active)
COc1ccc(CCN(C)CCCOc2ccc(S(=O)(=O)c3[nH]c4ccccc4c3C(C)C)cc2)cc1OC | inactive | inactive | inactive | inactive
Cn1cc(-c2ccc3nnc(C(F)(F)c4ccc5ncccc5c4)n3n2)cn1 | inactive | inactive | inactive | inactive
CCN1CCc2nc(N)oc2CC1 | inactive | inactive | inactive | inactive
c1ccc2occc2c1 | inactive | inactive | inactive | inactive
CC(C)c1ccccc1Cc1cc(C(=O)Nc2ccc(S(=O)(=O)c3ccccc3C(C)(C)C)cc2)c(O)c(O)c1O | 21700 nM (active) | 19300 nM (active) | 24300 nM (active) | 24300 nM (active)
O=C(O)CCC1CCC(c2cc(F)ccc2F)(S(=O)(=O)c2ccc(Cl)cc2)CC1 (stereo not given) | inactive | inactive | inactive | inactive
c1ccc(-c2nn3c(c2-c2ccnc4cc(OCCN5CCOCC5)ccc24)CCC3)nc1 | inactive | inactive | inactive | inactive
CC(C)OC(=O)c1cc(C(=O)OC(C)C)cc([N+](=O)[O-])c1 | inactive | inactive | inactive | inactive
COc1cccc(OC)c1-c1cc(C(=O)NC2(C(=O)O)C3CC4CC(C3)CC2C4)nn1-c1ccnc2cc(Cl)ccc12 (stereo not given) | inactive | inactive | inactive | inactive
CCC(C)(Oc1ccc(C2(c3ccc(OC(C)(CC)C(=O)O)cc3)CCCCC2)cc1)C(=O)O (stereo not given) | inactive | inactive | inactive | inactive
Cn1c(Nc2ccc(C(F)(F)F)cc2)nc2cc(Oc3ccnc(-c4ncc(C(F)(F)F)[nH]4)c3)ccc21 | 21700 nM (active) | 2430 nM (active) | 8630 nM (active) | inactive
COc1cc2c(Oc3ccc(-c4cnc(Nc5ccc(F)cc5)n(C)c4=O)cc3F)ccnc2cc1OCCCN1CCOCC1 | 21700 nM (active) | 15300 nM (active) | 21700 nM (active) | 24300 nM (active)
Cc1ccc(C(=O)Nc2cccc(C(F)(F)F)c2)cc1-c1ccc2nc(NCCN3CCOCC3)ncc2c1 | 10900 nM (active) | 13700 nM (active) | 19300 nM (active) | 12200 nM (active)
CCOC(=O)C(=O)CCCCCCl | inactive | inactive | inactive | inactive
Cc1cc(-c2ccccc2)nnc1NCCN1CCOCC1 | inactive | inactive | inactive | inactive
C=C1C(=CC=C2CCC[C@]3(C)[C@@H]([C@H](C)C=C[C@H](C)C(C)C)CC[C@@H]23)C[C@@H](O)C[C@@H]1O | inactive | 13700 nM (active) | 13700 nM (active) | inactive

Compound | Potency [1] | Potency [2] | Potency [3] | Potency [4]
C=C1C(=CC=C2CCCC3(C)[C@@H]([C@H](C)C=CC=CC(O)(CC)CC)CC[C@@H]23)C[C@@H](O)C[C@@H]1O (stereo not given in full) | inactive | inactive | inactive | inactive
CC[C@@H](C)[C@H](NC(=O)[C@H](CC1CCCCC1)NC(=O)c1ccno1)C(=O)N1CCC2(CCc3ccccc32)CC1 | inactive | inactive | inactive | inactive
CCN(CC)CCc1nc(-c2ccccc2)no1 | inactive | inactive | inactive | inactive
Cc1cc(SCc2sc(-c3ccc(C(F)(F)F)cc3)nc2C)ccc1OCC(=O)O | inactive | inactive | inactive | inactive
COc1cc2c(cc1OC)C(=O)CC2 | inactive | inactive | inactive | inactive
CCCCC(CC)COC(=O)/C=C/c1ccc(OC)cc1 (stereo not given) | inactive | inactive | inactive | inactive
O=C(O)c1ccc2c(c1)nc(Nc1cccc(Cl)c1)c1ccncc12 | inactive | inactive | inactive | inactive
CCN1CCN(Cc2ccc(-c3cc4c(N[C@H](C)c5ccccc5)ncnc4[nH]3)cc2)CC1 | inactive | 7.7 nM (active) | inactive | inactive
O=C(Oc1ccccc1)c1cccc(C(=O)Oc2ccccc2)c1 | inactive | inactive | inactive | inactive
Cc1ccccc1N=Nc1ccc(N=Nc2c(O)ccc3ccccc23)c(C)c1 | inactive | inactive | inactive | inactive
OCCCc1ccccc1 | inactive | inactive | inactive | inactive
O=C(O)CCc1ccc(NCc2cccc(Oc3ccccc3)c2)cc1 | inactive | inactive | inactive | inactive
Cc1nn(Cc2ccccc2Cl)c(C)c1CN(C)CC(O)COc1ccc(Cl)cc1 (stereo not given) | inactive | inactive | inactive | inactive
CC(C)(C)NCC(O)c1ccc(O)c(CO)c1 (stereo not given) | inactive | inactive | inactive | inactive
CCCCCCCC(=O)OCC(O)CO (stereo not given) | inactive | inactive | inactive | inactive
Cc1ccc(S(=O)(=O)Nc2cc(Cl)ccc2C(=O)Nc2nc(-c3ccccc3)cs2)cc1 | inactive | inactive | inactive | inactive
CC1=C(CO)C(=O)O[C@@H]([C@@H](C)[C@H]2CC[C@H]3[C@@H]4C[C@H]5O[C@]56[C@@H](O)C=CC(=O)[C@]6(C)[C@@H]4CC[C@]23C)C1 | 863 nM (active) | 3060 nM (active) | 3850 nM (active) | 1530 nM (active)
COc1ccc(C=Cc2cc(OC)c(OC)c(OC)c2)cc1O | inactive | inactive | inactive | inactive
COc1cc(Oc2ccnc3cc(OC)c(OC)cc23)ccc1NC(=O)NC(C)c1nccs1 (stereo not given) | inactive | inactive | inactive | inactive
CN(C)CC/C=C1/c2ccccc2COc2ccc(CC(=O)O)cc21 | inactive | inactive | inactive | inactive
